# Reference: article PMC11006913
# Key:
# Test in all cases: PBM; 200 nM protein, PBS
# Conditions in all cases: dsDNA, one strand shown
# HOXD13 [1] = molecular target: HOXD13 (Homo sapiens, UniProt P35453 263-343, T313R)
# HOXD13 [2] = molecular target: HOXD13 (Homo sapiens, UniProt P35453 263-343)
# HOXD13 [3] = molecular target: HOXD13 (Homo sapiens, UniProt P35453 263-343, T313A)
# HOXC10 = HOXC10 (Homo sapiens, UniProt Q9NYD6 254-340, K271E)
# VAX1 [4] = molecular target: VAX1 (Homo sapiens, UniProt Q5SQQ9 86-172)
# VAX1 [5] = molecular target: VAX1 (Homo sapiens, UniProt Q5SQQ9 86-172, T142I)
# VAX1 [6] = molecular target: VAX1 (Homo sapiens, UniProt Q5SQQ9 86-172, K157R)
# Sequence of VAX1 (Homo sapiens, UniProt Q5SQQ9 86-172, K157R) (Q5SQQ9 86-172 K157R): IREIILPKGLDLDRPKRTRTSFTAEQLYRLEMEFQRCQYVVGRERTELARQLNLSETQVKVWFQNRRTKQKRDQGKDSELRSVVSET
# Sequence of HOXD13 (Homo sapiens, UniProt P35453 263-343, T313A) (P35453 263-343 T313A): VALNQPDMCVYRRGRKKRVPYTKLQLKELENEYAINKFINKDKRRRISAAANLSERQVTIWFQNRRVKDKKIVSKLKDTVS
# Sequence of HOXD13 (Homo sapiens, UniProt P35453 263-343) (P35453 263-343): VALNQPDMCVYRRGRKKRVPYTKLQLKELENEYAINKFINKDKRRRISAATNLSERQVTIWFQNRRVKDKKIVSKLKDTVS
# Sequence of HOXD13 (Homo sapiens, UniProt P35453 263-343, T313R) (P35453 263-343 T313R): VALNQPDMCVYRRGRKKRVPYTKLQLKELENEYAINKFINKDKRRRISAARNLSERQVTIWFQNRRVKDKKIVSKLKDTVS
# Sequence of VAX1 (Homo sapiens, UniProt Q5SQQ9 86-172, T142I) (Q5SQQ9 86-172 T142I): as the sequence (Q5SQQ9 86-172 K157R) above, with T57I, R72K counted along it
# Sequence of HOXC10 (Q9NYD6 254-340 K271E): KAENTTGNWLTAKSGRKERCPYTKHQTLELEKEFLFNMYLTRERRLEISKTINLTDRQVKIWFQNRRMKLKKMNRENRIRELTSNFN
# Sequence of VAX1 (Homo sapiens, UniProt Q5SQQ9 86-172) (Q5SQQ9 86-172): as the sequence (Q5SQQ9 86-172 K157R) above, with R72K counted along it
sequence,measurement,setting,value
GCTCGTAA,binding signal,HOXD13 [1],"10.6 upbm affinity estimate (log intensity, higher = more binding, comparable within an allelic series)"
same,binding signal,HOXD13 [2],"11.9 upbm affinity estimate (log intensity, higher = more binding, comparable within an allelic series)"
same,binding signal,HOXD13 [3],"11.7 upbm affinity estimate (log intensity, higher = more binding, comparable within an allelic series)"
CCGGCCCA,binding signal,HOXD13 [1],"9.49 upbm affinity estimate (log intensity, higher = more binding, comparable within an allelic series)"
same,binding signal,HOXD13 [2],"9.55 upbm affinity estimate (log intensity, higher = more binding, comparable within an allelic series)"
same,binding signal,HOXD13 [3],"9.54 upbm affinity estimate (log intensity, higher = more binding, comparable within an allelic series)"
TCTCGTAA,binding signal,HOXD13 [1],"10.5 upbm affinity estimate (log intensity, higher = more binding, comparable within an allelic series)"
same,binding signal,HOXD13 [2],"11.8 upbm affinity estimate (log intensity, higher = more binding, comparable within an allelic series)"
same,binding signal,HOXD13 [3],"11.6 upbm affinity estimate (log intensity, higher = more binding, comparable within an allelic series)"
TCCATAAA,binding signal,HOXD13 [1],"10.7 upbm affinity estimate (log intensity, higher = more binding, comparable within an allelic series)"
same,binding signal,HOXD13 [2],"11.9 upbm affinity estimate (log intensity, higher = more binding, comparable within an allelic series)"
same,binding signal,HOXC10,"11.4 upbm affinity estimate (log intensity, higher = more binding, comparable within an allelic series)"
same,binding signal,HOXD13 [3],"11.7 upbm affinity estimate (log intensity, higher = more binding, comparable within an allelic series)"
CTTGTTAA,binding signal,HOXD13 [1],"10.6 upbm affinity estimate (log intensity, higher = more binding, comparable within an allelic series)"
same,binding signal,HOXD13 [2],"11.8 upbm affinity estimate (log intensity, higher = more binding, comparable within an allelic series)"
same,binding signal,HOXD13 [3],"11.7 upbm affinity estimate (log intensity, higher = more binding, comparable within an allelic series)"
ATTCATGG,binding signal,HOXD13 [1],"10.2 upbm affinity estimate (log intensity, higher = more binding, comparable within an allelic series)"
same,binding signal,HOXD13 [2],"10.8 upbm affinity estimate (log intensity, higher = more binding, comparable within an allelic series)"
CCGCCCTC,binding signal,HOXD13 [1],"9.56 upbm affinity estimate (log intensity, higher = more binding, comparable within an allelic series)"
same,binding signal,HOXD13 [2],"9.65 upbm affinity estimate (log intensity, higher = more binding, comparable within an allelic series)"
same,binding signal,HOXD13 [3],"9.66 upbm affinity estimate (log intensity, higher = more binding, comparable within an allelic series)"
GGCCGGCA,binding signal,HOXD13 [1],"9.49 upbm affinity estimate (log intensity, higher = more binding, comparable within an allelic series)"
same,binding signal,HOXD13 [2],"9.56 upbm affinity estimate (log intensity, higher = more binding, comparable within an allelic series)"
same,binding signal,HOXD13 [3],"9.65 upbm affinity estimate (log intensity, higher = more binding, comparable within an allelic series)"
TCACTAAA,binding signal,HOXD13 [1],"10.1 upbm affinity estimate (log intensity, higher = more binding, comparable within an allelic series)"
same,binding signal,HOXD13 [2],"10.6 upbm affinity estimate (log intensity, higher = more binding, comparable within an allelic series)"
CCGCGCTC,binding signal,HOXD13 [1],"9.52 upbm affinity estimate (log intensity, higher = more binding, comparable within an allelic series)"
same,binding signal,HOXD13 [2],"9.5 upbm affinity estimate (log intensity, higher = more binding, comparable within an allelic series)"
same,binding signal,HOXD13 [3],"9.47 upbm affinity estimate (log intensity, higher = more binding, comparable within an allelic series)"
CCTATTAA,binding signal,HOXD13 [1],"11 upbm affinity estimate (log intensity, higher = more binding, comparable within an allelic series)"
same,binding signal,HOXD13 [2],"12.1 upbm affinity estimate (log intensity, higher = more binding, comparable within an allelic series)"
same,binding signal,HOXD13 [3],"11.9 upbm affinity estimate (log intensity, higher = more binding, comparable within an allelic series)"
GTTGTAAA,binding signal,HOXD13 [1],"10.6 upbm affinity estimate (log intensity, higher = more binding, comparable within an allelic series)"
same,binding signal,HOXD13 [2],"11.8 upbm affinity estimate (log intensity, higher = more binding, comparable within an allelic series)"
same,binding signal,HOXD13 [3],"11.7 upbm affinity estimate (log intensity, higher = more binding, comparable within an allelic series)"
CTTTACGA,binding signal,HOXD13 [1],"10.5 upbm affinity estimate (log intensity, higher = more binding, comparable within an allelic series)"
same,binding signal,HOXD13 [2],"11.8 upbm affinity estimate (log intensity, higher = more binding, comparable within an allelic series)"
same,binding signal,HOXD13 [3],"11.5 upbm affinity estimate (log intensity, higher = more binding, comparable within an allelic series)"
TCGATCGA,binding signal,HOXD13 [1],"9.65 upbm affinity estimate (log intensity, higher = more binding, comparable within an allelic series)"
same,binding signal,HOXD13 [2],"9.44 upbm affinity estimate (log intensity, higher = more binding, comparable within an allelic series)"
same,binding signal,HOXD13 [3],"9.58 upbm affinity estimate (log intensity, higher = more binding, comparable within an allelic series)"
TCGGCCCA,binding signal,HOXD13 [1],"9.58 upbm affinity estimate (log intensity, higher = more binding, comparable within an allelic series)"
same,binding signal,HOXD13 [2],"9.62 upbm affinity estimate (log intensity, higher = more binding, comparable within an allelic series)"
same,binding signal,HOXD13 [3],"9.55 upbm affinity estimate (log intensity, higher = more binding, comparable within an allelic series)"
GCAAGACC,binding signal,HOXD13 [1],"9.62 upbm affinity estimate (log intensity, higher = more binding, comparable within an allelic series)"
same,binding signal,HOXD13 [2],"9.57 upbm affinity estimate (log intensity, higher = more binding, comparable within an allelic series)"
same,binding signal,HOXD13 [3],"9.69 upbm affinity estimate (log intensity, higher = more binding, comparable within an allelic series)"
GATACGAC,binding signal,HOXD13 [1],"9.91 upbm affinity estimate (log intensity, higher = more binding, comparable within an allelic series)"
same,binding signal,HOXD13 [2],"10.3 upbm affinity estimate (log intensity, higher = more binding, comparable within an allelic series)"
ATTACGAG,binding signal,HOXD13 [1],"10.5 upbm affinity estimate (log intensity, higher = more binding, comparable within an allelic series)"
same,binding signal,HOXD13 [2],"11.7 upbm affinity estimate (log intensity, higher = more binding, comparable within an allelic series)"
same,binding signal,HOXD13 [3],"11.4 upbm affinity estimate (log intensity, higher = more binding, comparable within an allelic series)"
CCTCATAA,binding signal,HOXD13 [1],"10.6 upbm affinity estimate (log intensity, higher = more binding, comparable within an allelic series)"
same,binding signal,HOXD13 [2],"11.8 upbm affinity estimate (log intensity, higher = more binding, comparable within an allelic series)"
same,binding signal,HOXD13 [3],"11.6 upbm affinity estimate (log intensity, higher = more binding, comparable within an allelic series)"
GTTTATGA,binding signal,HOXD13 [1],"10.9 upbm affinity estimate (log intensity, higher = more binding, comparable within an allelic series)"
same,binding signal,HOXD13 [2],"12 upbm affinity estimate (log intensity, higher = more binding, comparable within an allelic series)"
same,binding signal,HOXD13 [3],"11.8 upbm affinity estimate (log intensity, higher = more binding, comparable within an allelic series)"
CCCGCCCC,binding signal,HOXD13 [1],"9.6 upbm affinity estimate (log intensity, higher = more binding, comparable within an allelic series)"
same,binding signal,HOXD13 [2],"9.54 upbm affinity estimate (log intensity, higher = more binding, comparable within an allelic series)"
same,binding signal,HOXD13 [3],"9.7 upbm affinity estimate (log intensity, higher = more binding, comparable within an allelic series)"
GCCACGGA,binding signal,HOXD13 [1],"9.56 upbm affinity estimate (log intensity, higher = more binding, comparable within an allelic series)"
same,binding signal,HOXD13 [2],"9.61 upbm affinity estimate (log intensity, higher = more binding, comparable within an allelic series)"
same,binding signal,HOXD13 [3],"9.69 upbm affinity estimate (log intensity, higher = more binding, comparable within an allelic series)"
CTACGTAG,binding signal,HOXD13 [1],"9.84 upbm affinity estimate (log intensity, higher = more binding, comparable within an allelic series)"
same,binding signal,HOXD13 [2],"9.97 upbm affinity estimate (log intensity, higher = more binding, comparable within an allelic series)"
same,binding signal,HOXD13 [3],"9.71 upbm affinity estimate (log intensity, higher = more binding, comparable within an allelic series)"
CCCTGACC,binding signal,HOXD13 [1],"9.5 upbm affinity estimate (log intensity, higher = more binding, comparable within an allelic series)"
same,binding signal,HOXD13 [2],"9.5 upbm affinity estimate (log intensity, higher = more binding, comparable within an allelic series)"
same,binding signal,VAX1 [4],"7.22 upbm affinity estimate (log intensity, higher = more binding, comparable within an allelic series)"
same,binding signal,HOXD13 [3],"9.64 upbm affinity estimate (log intensity, higher = more binding, comparable within an allelic series)"
same,binding signal,VAX1 [5],"7.35 upbm affinity estimate (log intensity, higher = more binding, comparable within an allelic series)"
same,binding signal,VAX1 [6],"7.27 upbm affinity estimate (log intensity, higher = more binding, comparable within an allelic series)"
AAGGCGAG,binding signal,HOXD13 [1],"9.65 upbm affinity estimate (log intensity, higher = more binding, comparable within an allelic series)"
same,binding signal,HOXD13 [2],"9.72 upbm affinity estimate (log intensity, higher = more binding, comparable within an allelic series)"
same,binding signal,HOXD13 [3],"9.78 upbm affinity estimate (log intensity, higher = more binding, comparable within an allelic series)"
GGGAGAAC,binding signal,HOXD13 [1],"9.51 upbm affinity estimate (log intensity, higher = more binding, comparable within an allelic series)"
same,binding signal,HOXD13 [2],"9.63 upbm affinity estimate (log intensity, higher = more binding, comparable within an allelic series)"
same,binding signal,HOXD13 [3],"9.68 upbm affinity estimate (log intensity, higher = more binding, comparable within an allelic series)"
AGGGGGGA,binding signal,HOXD13 [1],"9.23 upbm affinity estimate (log intensity, higher = more binding, comparable within an allelic series)"
same,binding signal,HOXD13 [2],"9.47 upbm affinity estimate (log intensity, higher = more binding, comparable within an allelic series)"
same,binding signal,HOXD13 [3],"9.55 upbm affinity estimate (log intensity, higher = more binding, comparable within an allelic series)"
